The source of these data is PMC8384837, “Expanding the binding specificity for RNA recognition by a PUF domain”.

The target in this experiment is PUM1 PUF domain R4-DYG (Homo sapiens, UniProt Q14671 828-1176, N971D;H972Y;Q975G). As to the kind of experiment: yeast three-hybrid, YBZ-1, SC-Leu-His + 0.5 mM 3-AT, 4 days. To be noted: tags: N-Gal4 AD-HA kept; label: inside an RPR1-promoter hybrid RNA with tandem MS2 sites; ssRNA. The procedure, abridged:
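The interaction score is the logarithmic change in variant frequency from input to selection. It uses log2, with a pseudocount of 1 for absent variants, and frequencies came from PCR-amplified, Illumina-sequenced repeat regions. The libraries were Pumilio-1 PUF domains randomized at the three base-contacting residues per repeat, co-expressed with matching RNA elements in strain YBZ-1 (LexA–MS2 coat fusion, HIS3 reporter). Plating lasted four days on SC-Leu (input) or SC-Leu-His + 0.5 mM 3-AT (selection).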
Consider “GGCUAGAACUAGUGGAUCCCCCGGCGCCCGGCGGCUCGAGCCCGGGUAAGUGUAUAUAGUCUGCAUGCCGCCGGGCGCCAUGCCUGCAGGUCGACUCUAGAAAACAUG”, for which the binding signal is 6.59 log2 enrichment (interaction score). Take “GGCUAGAACUAGUGGAUCCCCCGGCGCCCGGCGGCUCGAGCCCGGGUAAGUGUACAUAGUCUGCAUGCCGCCGGGCGCCAUGCCUGCAGGUCGACUCUAGAAAACAUG”: the binding signal is 5.37 log2 enrichment (interaction score).

As for “GGCUAGAACUAGUGGAUCCCCCGGCGCCCGGCGGCUCGAGCCCGGGUAAGUGUAAAUAGUCUGCAUGCCGCCGGGCGCCAUGCCUGCAGGUCGACUCUAGAAAACAUG”, the binding signal is 6.38 log2 enrichment (interaction score).
